# Bead autofluor: flagged as autofluorescent in microsphere protease counterscreen; fluorescence intensity (concentration not given with the values); AID 624483; actives 3.1% (n = 360,000); compound autofluorescence counterscreen, microsphere flow cytometry; stronger effect = higher value; in the data active means fluorescence intensity above about 16000; inconclusive means no clear call, values can overlap the other calls
# BoNT-F LC inh: BoNT F light chain protease inhibition. actives 0.22% (n = 360,000). inhibition, % at 10 µM. Multiplex microsphere protease cleavage assay, flow cytometry; in the data active means inhibition above about 35%, passing the limit was not always enough; inconclusive means no clear call, values can overlap the other calls; further: plate controls were buffer without enzyme for full effect and enzyme alone for no effect
# BoNT A protease: BoNT A light chain protease inhibition | AID 588499 | actives 0.17% (n = 360,000) | multiplex microsphere protease substrate cleavage, flow cytometry | inhibition, % at 10 µM; further: plate controls were buffer without enzyme for full effect and enzyme alone for no effect
# Anthrax LF prot: blocks Bacillus anthracis lethal factor protease; multiplex microsphere protease cleavage assay, LF; inhibition, % at 10 µM; actives 0.12% (n = 360,000); further: plate controls were buffer without enzyme for full effect and enzyme alone for no effect
# Target sequence (P15917 whole entry, looked up): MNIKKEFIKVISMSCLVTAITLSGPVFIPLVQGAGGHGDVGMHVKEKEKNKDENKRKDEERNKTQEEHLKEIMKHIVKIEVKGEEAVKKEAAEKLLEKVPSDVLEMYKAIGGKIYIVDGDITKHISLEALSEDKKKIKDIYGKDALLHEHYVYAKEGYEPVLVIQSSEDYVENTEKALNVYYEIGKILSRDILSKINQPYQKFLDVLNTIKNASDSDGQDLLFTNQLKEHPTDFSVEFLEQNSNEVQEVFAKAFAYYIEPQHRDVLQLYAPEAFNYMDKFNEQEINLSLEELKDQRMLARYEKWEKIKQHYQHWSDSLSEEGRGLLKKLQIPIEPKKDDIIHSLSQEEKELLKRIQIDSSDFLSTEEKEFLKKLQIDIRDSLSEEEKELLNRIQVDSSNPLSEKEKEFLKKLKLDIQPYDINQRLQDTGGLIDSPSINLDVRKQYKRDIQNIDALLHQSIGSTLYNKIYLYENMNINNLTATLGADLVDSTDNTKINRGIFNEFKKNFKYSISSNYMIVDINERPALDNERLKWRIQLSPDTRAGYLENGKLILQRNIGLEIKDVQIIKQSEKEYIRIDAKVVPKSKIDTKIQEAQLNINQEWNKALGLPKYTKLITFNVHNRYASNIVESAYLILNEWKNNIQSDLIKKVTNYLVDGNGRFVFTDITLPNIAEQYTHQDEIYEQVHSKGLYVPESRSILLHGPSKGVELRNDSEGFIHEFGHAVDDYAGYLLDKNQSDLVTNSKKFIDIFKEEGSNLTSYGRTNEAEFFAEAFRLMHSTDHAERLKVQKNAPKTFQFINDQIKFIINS
# PriA SSB inh: blocks PriA binding to SSB C-terminal tail | AlphaScreen SSBct-PriA binding, biotinylated peptide | inhibition, % at 33 µM | actives 0.6% (n = 430,000); in the data active means inhibition mostly above about 37%, no sharp cut-off; inactive means mostly below about 20%;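 further: plate controls were negative control peptide for no effect and reference peptide for full effect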
# Numbers without * were called inactive; ? = inconclusive; · = no result given; ! = repeats disagree. The list is not random: actives were taken first. Their share in the collection is about 3.1%. Unless noted, no stated cut-off is given here; in the data, active means inhibition above about 30%; inconclusive means no clear call, values can overlap the other calls; inactive means below that.
SMILES,Bead autofluor,BoNT-F LC inh,BoNT A protease,Anthrax LF prot,PriA SSB inh
COc1ccc(-c2csc3c(=O)n(Cc4cccc(F)c4)cnc23)cc1,·,·,·,·,-8
COc1ccc(-c2c(C(=O)O)nc3ccccc3c2C(=O)O)cc1,16308*,0,0,-3,6
COc1ccccc1NC(=O)Cc1csc(NC(=S)Nc2ccccc2)n1,20382*,-5,-2,1,15
Clc1ccc(Cc2ccc(Cl)nn2)c(Cl)c1,23303*,-3,0,1,-16
CCOC(=O)COc1ccc2c(c1)C(=O)CC1(CCN(C(C)=O)CC1)O2,23933*,-2,-2,-3,14
Cc1ccc(NC(=S)NCc2cccn2C)cc1,22735*,-6,1,-3,2
O=C(O)c1cccc(N2C(=O)CSC2c2c(F)cccc2Cl)c1 (stereo not drawn),6479,5,-1,0,-9
O=C(O)CNC(=O)c1ccccc1NC(=O)c1ccco1,22742*,-2,-1,-1,0
CCN1CCCC1CNCc1cc(OC)c(OC)c(OC)c1 (stereo not drawn),24874*,-6,-4,0,-14
COc1ccc(-c2nc3sc(CCNC(=O)C(=O)Nc4ccc([N+](=O)[O-])cc4)c(C)n3n2)cc1,·,·,·,·,-6
O=C(Nc1nnc(-c2ccc(Br)s2)o1)C1CCCCC1,·,·,·,·,-11
COc1ccc(CSc2nc(C)cc(=O)[nH]2)cc1Br,23006*,2,0,0,-20
COc1ccc(OCc2n[nH]c(=S)n2Cc2ccco2)cc1,4673,2,0,3,-4
O=C(COC(=O)CCc1ccc(S(=O)(=O)N2CCOCC2)cc1)Nc1ncc(C(F)(F)F)cc1Cl,25667*,-9,-5,0,-14
Cc1cc(C)n(Cc2ccc(NC(=O)c3nn(C)cc3[N+](=O)[O-])cc2)n1,22583*,1,2,-11,0
CC(C)(C)OC(=O)N1CCN(C(N)=O)CC1,·,·,·,·,5
CCCCCn1c(CN(C)Cc2ccccc2)nc2c1c(=O)n(C)c(=O)n2C,23164*,-2,-1,-5,-27
Cc1ccc(CNC(=O)C(C)OC(=O)c2ccco2)cc1 (stereo not drawn),22466*,4,?,0,1
Fc1ccc(-c2cc(C(F)(F)F)nc(-n3cncn3)n2)cc1,21601*,-4,-3,0,-20
CN(C)S(=O)(=O)N(Cc1ccc(Br)cc1)c1ccccc1,11382,-13,-1,-3,-57
O=C(c1cnc2ccccc2n1)N1CCN(CCn2cccn2)CC1,·,·,·,·,-8
CN(C)c1cccc(C(=O)N(CCc2cccs2)Cc2ccoc2)c1,·,·,·,·,-9
CCC(=Nc1ccc(OC)cc1OC)c1c(O)n(C2CCCCC2)c(=O)[nH]c1=O,22084*,-1,1,-1,18
CC(=O)NCCn1ccc2ccccc21,2365,-8,0,3,4
CN1CCC(N2CC3CC(C2)c2cccc(=O)n2C3)CC1 (stereo not drawn),24622*,-6,-2,0,-10
SMILES,Bead autofluor,BoNT-F LC inh,BoNT A protease,Anthrax LF prot,PriA SSB inh
COc1cccc(CSc2nccn(-c3ccc(F)cc3)c2=O)c1,·,·,·,·,-19
O=C(NCc1cccs1)N1CCC(CSCc2ccco2)CC1,·,·,·,·,2
Cc1nc(-n2nc(-c3cccs3)cc2NC(=O)CSCc2ccccc2)[nH]c(=O)c1C,·,·,·,·,-11
CCn1c(SCc2nc3ccccc3[nH]2)nnc1-c1ccccc1OC,2344,4,0,2,-24
CN(Cc1ccco1)S(=O)(=O)c1ccc(C(=O)Nc2nccs2)cc1,·,·,·,·,-2
COc1cc(C(=S)N2CCCC2)cc(OC)c1O,20756*,-1,0,-2,-13
CC1CN(C(=O)C(c2ccccc2)c2ccccc2)CC(C)O1 (stereo not drawn),25891*,-8,-6,-5,-14
CC(C(=O)Nc1ccc(C(=O)O)cc1)N1C(=O)c2ccccc2C1=O (stereo not drawn),20892*,-2,0,-2,-14
O=C(NCCn1ccn2nccc12)C1c2ccccc2Oc2ccccc21,·,·,·,·,-13
CS(=O)(=O)N(CC(=O)Nc1c(F)cccc1F)Cc1ccccc1,4272,20,3,9,-9
Cc1ccc(/C=C/S(=O)(=O)N2CCCN(S(=O)(=O)c3cnn(C)c3)CC2)cc1,·,·,·,·,7
CNC(=O)c1ccsc1NC(=O)c1cc(C)nn1C,·,·,·,·,-5
CCOC(=O)C1CCCN(C(=O)c2cc(S(=O)(=O)N3CCCCC3)ccc2C)C1 (stereo not drawn),4294,5,1,1,3
CCCN1CCCc2cc(CCNC(=O)CCc3ccccc3)ccc21,·,·,·,·,62
O=C(/C=C/c1cccc(Cl)c1)NCc1ccncc1,2046,-3,-1,0,-10
O=C(CN1CCN(c2ccccn2)CC1)N1c2ccccc2CCc2ccccc21,20825*,-1,0,-3,13
CCc1cc(C(=O)NC(C)C2CCCO2)cs1 (stereo not drawn),6538,-2,-4,-1,4
COc1ccc(N(CC(=O)NCCSC2CCCCC2)S(C)(=O)=O)c(OC)c1,18476*,-10,?,-1,-6
COC(=O)C1=NN(c2ccc(C)cc2)C2(S1)SC(C(C)=O)=C(C)N2c1ccccc1 (stereo not drawn),23648*,-7,-3,-5,14
Cc1ccc(-c2csc(N)n2)s1,20327*,-1,-2,0,-4
Clc1ccc(CSc2snnc2-c2ccccc2)cc1,?,?,?,?,-64
Cc1ccc(Cn2cnc3c(-c4ccccc4)csc3c2=O)c(C)c1,·,·,·,·,-17
NC(=O)c1ccccc1NC=CC(=O)c1ccco1,·,·,·,·,4
CCCOCc1ccc(O)c2ncccc12,3852,-1,-2,-1,54*
Cc1ccc(CC(=O)N(CCN(C)C)c2nc3ccc(S(C)(=O)=O)cc3s2)c(C)c1,·,·,·,·,16
SMILES,Bead autofluor,BoNT-F LC inh,BoNT A protease,Anthrax LF prot,PriA SSB inh
CCOC(=O)C1CCCN(C(=O)c2cn(CC)c3ccc(S(=O)(=O)N4CCCC4)cc3c2=O)C1 (stereo not drawn),16154*,-2,1,-4,-21
CC(=O)Nc1ccc(S(=O)(=O)NCCC(O)C(C)(C)C)c(C)c1 (stereo not drawn),·,·,·,·,-20
COCCn1cc(NC(=O)Nc2ccc(C(F)(F)F)cc2)c2ccccc21,·,·,·,·,40
CCCN1CCCc2cc(CCNS(=O)(=O)CC)ccc21,·,·,·,·,46*
COc1ccccc1-c1noc(C2CN(C(=O)NCc3ccc(F)cc3)C2)n1,·,·,·,·,-7
O=S(=O)(c1ccc(F)cc1)N1CCCC(c2nc(-c3ccc(F)cc3)no2)C1 (stereo not drawn),3995,-15,-1,-3,-8
O=C(Oc1c(-c2ccccc2)c(=O)n2c3c(cccc13)CC2)c1ccccc1,4779,-38,-11,-10,-2
